Screens (PubChem)
Hits are enriched below; roughly 3.1% of the tested compounds scored in any of these assays.
FAS-TE inh = FAS thioesterase (human) inhibition; P49327; recombinant FAS-TE, OMFH fluorogenic substrate, fluorescence endpoint; inhibition, % at 15 µM; 360,000 compounds, 0.67% hits; AID 602261;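 active = compounds whose normalised, plate-corrected inhibition of enzyme fluorescence in the single-dose primary screen is 50% or more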
Calb FLC = C. albicans growth modulation with fluconazole | C. albicans CaCi-2 (fluconazole-resistant clinical isolate) + fluconazole, Alamar Blue growth, 48 h | growth inhibition, % (no concentration beside the values) | 300,000 compounds, 0.57% hits | AID 1979;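 active = growth inhibition above about 58% in most replicates, limit read from the data, passing the limit was not always enough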;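 note: all wells also contain fluconazole at 8 µg/ml as a sub-toxic cotreatment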
NadD block = NadD (S. aureus) enzyme inhibition; purified NadD enzyme, colorimetric absorbance read-out; inhibition, % at 20 µM; 360,000 compounds, 0.78% hits; AID 602399; in the data active = inhibition above about 26%
SUMO Mot1 rescue = SUMOylation pathway inhibition by Mot1-301 growth rescue; S. cerevisiae Mot1-301 growth rescue, ATP luminescence, 38.5C; percent above DMSO median, 100 means doubled; growth rescue, % at 18.8 µM; 320,000 compounds, 1% hits; AID 2716;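 active = every valid replicate shows activation above 250% relative to neutral control wells; inactive = the rest, any valid replicate at or below 250%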
ATG4B inh = blocks human ATG4B protease cleavage of LC3 substrate; 340,000 compounds, 0.51% hits; Q9Y4P1; ATG4B cleavage of LC3-PLA2, NBD-HPC fluorescence, 1 h; inhibition, % at 8.33 µM; in the data active = inhibition above about 40%
ATG4B confirm = ATG4B (human) inhibition, single-dose confirmed | shares compounds with ATG4B inh | ATG4B protease fluorescent substrate cleavage assay | inhibition, % at 8.33 µM | 320 compounds, 92% hits | AID 504757; in the data active = inhibition above about 39%
PLA2 counter = inhibits human PLA2, flagging false ATG4B inhibitors; shares compounds with ATG4B inh; purified PLA2, NBD-C6-HPC fluorescence, 45 min; inhibition, % at 8.33 µM; 1,600 compounds, 66% hits; AID 588402; in the data active = inhibition above about 50%
Numbers stand for hits; i = inactive; ? = inconclusive; nt = not tested or not shown.

SMILES	FAS-TE inh	Calb FLC	NadD block	SUMO Mot1 rescue	ATG4B inh	PLA2 counter	others
CCCCN1CC(=O)N2[C@H]3c4ccccc4OC[C@@H]3[C@H](c3ccccc3)[C@]2(C)C1=O	i	nt	i	i	i	nt
Cc1ccc(Cl)cc1N1CCN(C(=O)CSc2nnc3n2C(C)(C)Cc2ccccc2-3)CC1	i	i	i	i	44	69
Cc1cccc(N2CCN(C(=O)C3CCN(c4ncnc5c4nc4n5CCCCC4)CC3)CC2)c1C	i	i	i	i	62.9	77.6
COc1ccc(OC)c(-c2cc(C(=O)N3CCCc4ccccc43)no2)c1	i	i	i	i	47	i	ATG4B confirm=68
CCOc1ccc2ccc(OCC)c(/C=N/n3cnnc3)c2c1	i	i	i	i	i	nt
C#CCOCCOCCOCCNc1nc(N2CCN(C(=O)CCCCCCCCCCNC(=O)[C@H](CO)n3cc(CCCSC)nn3)CC2)nc(N2CCN(C(=O)CCCCCCCCCCNC(=O)[C@H](CCCCN)n3cc(C[C@@H](C)CC)nn3)CC2)n1	nt	i	nt	i	nt	nt
C[C@@H]1CN([C@@H](C)CO)C(=O)CCCn2cc(nn2)CO[C@H]1CN(C)S(=O)(=O)c1cccc(C#N)c1	i	nt	i	nt	nt	nt
CC(C)c1ccc(-c2nc(N3CCCCC3)[nH]c(=O)c2C#N)cc1	i	i	i	i	i	nt
COc1ccc(N=Nc2ccc(N)nc2N)cc1	i	i	i	i	i	nt
S=C(NCc1ccccc1)NC1CCCc2ccccc21 (stereo not given)	i	i	i	i	78	78
O=C(NCc1nnc2c3ccccc3c(-c3ccccc3)nn12)c1ccc(Cl)cc1	i	i	i	i	42	58
C[C@@H]1NC(=O)[C@@]2(C)[C@@H](c3ccccc3)[C@H]3COc4ccc(Cl)cc4[C@@H]3N2C1=O	i	nt	i	i	i	nt
Cc1cc(-c2ccc(C)c(S(=O)(=O)N3CC(=O)Nc4ccccc43)c2)on1	i	i	i	i	i	nt
O=c1c(Cc2ccc(Cl)cc2)c(O)ccn1Cc1cccs1	i	i	i	i	i	nt
O=C(/C=C\c1ccccc1OC(=O)c1ccccc1F)c1cc2ccccc2o1	i	i	i	i	44.6	51.2
Fc1ccc(NCc2ccccc2F)cc1Cl	i	i	i	i	41	i	ATG4B confirm=69
CN(C)S(=O)(=O)N1CCCC(C(=O)c2ccc(C(F)(F)F)cc2)C1 (stereo not given)	i	i	i	i	i	nt
Cc1ccc(C(C)C)c(OCC(=O)Nc2ccc(N3CCOCC3)cc2N2CCOCC2)c1	i	nt	i	nt	i	nt
COc1ccc2cc(CN(Cc3cccs3)Cc3nnnn3Cc3ccccc3)c(=O)[nH]c2c1	i	i	i	i	51	54
Cc1c(Br)c([N+](=O)[O-])nn1CC(=O)Nc1ccccn1	i	i	i	i	i	nt
Cc1ccc(S(=O)(=O)Nc2ccccc2/C=N/c2nc3ccccc3n2C(C)C)cc1	i	nt	i	i	54.7	i	ATG4B confirm=57.2
O=[N+]([O-])c1cc2oc3c(c2c(C=NCc2ccccc2)c1O)CCCC3	i	i	i	i	75.8	i	ATG4B confirm=48.1
CCCN(CC1CC1)C(=O)CSc1ncnc2sc(C)c(C)c12	i	i	i	i	53	56
CCc1cc(CNC(=O)C2CCC(=O)N(Cc3ccccc3F)C2)on1 (stereo not given)	i	nt	i	nt	nt	nt
CSc1n[nH]c2nc3c(c(=O)n12)C1(CCCCC1)Cc1ccccc1-3	i	i	i	i	42.0	i	ATG4B confirm=45.9
SMILES	FAS-TE inh	Calb FLC	NadD block	SUMO Mot1 rescue	ATG4B inh	PLA2 counter	others
O=C(NCCO)c1ccc(Oc2ccc(C(F)(F)F)cc2[N+](=O)[O-])cc1	i	i	i	i	i	nt
Cc1onc(-c2ccccc2Cl)c1C(=O)OCC(=O)N1CCN(c2ccccc2)CC1	i	i	i	i	i	nt
Cc1sc2nc(CN3CCOCC3)nc(NS(=O)(=O)c3cc(Cl)ccc3Cl)c2c1C	i	nt	i	i	i	nt
Cc1ccc(NC(=O)C2CCN(c3ncnc4c3nc3n4CCCCC3)CC2)cc1Cl	i	i	i	i	60.2	68.5
Cc1ccccc1CSCC(=O)Nc1ccccc1-c1ccccc1	i	i	i	i	51.4	58.9
O=C1CC(c2ccco2)CC(O)=C1C=NCCN1CCNCC1 (stereo not given)	i	i	i	i	i	nt
COc1cc(C2Nc3cc(Cl)c(S(N)(=O)=O)cc3S(=O)(=O)N2)ccc1OCc1ccccc1 (stereo not given)	i	i	i	i	83.5	84.9
COc1ccc(NC(=O)COc2cccnc2[N+](=O)[O-])cc1OC	i	i	i	i	i	nt
CC(OC(=O)c1ccccc1Br)C(=O)Nc1nc(-c2cccc([N+](=O)[O-])c2)cs1 (stereo not given)	i	i	i	i	i	nt
COc1ccc(C2=CC3=C(Br)C(=O)C(C)(OC(=O)c4cccs4)C(=O)C3=CO2)cc1 (stereo not given)	i	i	i	i	83	90
O=C(COc1ccccc1[N+](=O)[O-])Nc1ccccc1N1CCCCC1	i	i	i	i	43	74
CCOC(=O)c1ccc(NC(=O)NCc2ccc(OC)cc2)cc1	i	i	i	i	i	nt
COc1cc(C(N)=O)cc(Cl)c1OCc1ccccc1	i	i	i	i	59.8	60.0
Cc1ccccc1NC(=O)CN1C(=O)S/C(=C\c2ccc(-c3cc(C(=O)O)ccc3C)o2)C1=O	i	i	40.6	nt	42.2	i	ATG4B confirm=54.7
O=S(=O)(Nc1nc(-c2sccc2Cl)cs1)c1cc(Cl)ccc1Cl	i	i	i	i	88	77
CC1(C)Cc2c(sc(NC(=S)NC(=O)c3ccccc3)c2C(=O)O)CO1	i	i	i	i	40.9	i	ATG4B confirm=73.6
CC1CCN(C(C)C(=O)Nc2ccccc2-c2ccccc2)CC1 (stereo not given)	i	i	i	i	42.8	53.0
Cc1c(C(=O)Nc2nc(-c3ccccn3)cs2)oc2ccccc12	i	nt	i	i	i	nt
NC(=O)c1ccc(C(F)(F)F)n(Cc2cccc(Cl)c2)c1=O	i	i	i	i	44.5	i	ATG4B confirm=64.4
O=C(CNC(=O)c1cccs1)N=Nc1c(O)[nH]c2ccc([N+](=O)[O-])cc12	i	i	i	i	i	nt
COc1ccccc1CNC(=O)COC(=O)c1cc2ccccc2o1	i	nt	i	i	i	nt
O=C(COc1ccccc1[N+](=O)[O-])Nc1ccccc1N1CCCC1	i	i	i	i	50	58
Fc1ccc2c(c1)C(c1ccc(N3CCOCC3)cc1)=NNC(c1cccs1)=N2	i	?	i	i	65.1	70.4
O=C(Nc1cccnc1)c1ccc([N+](=O)[O-])s1	i	nt	i	i	i	nt
Clc1ccc(-c2nc3c4ccccc4ccn3c2CC2CCCCC2)cc1	i	nt	i	nt	nt	nt
OC(c1ccc(F)cc1)(C1CCCCC1)C(CN1CCOCC1)c1ccccc1 (stereo not given)	i	i	i	i	i	nt
O=C(O)/C=C/C(=O)Nc1ccc(-c2ccccc2)cc1	i	?	i	i	nt	nt
